According to PubChem BioAssay (NCI):
Values joined by “and” are separate entries in the source; they are usually repeats but may differ in a detail not shown here. Equal entries are not always repeated. About 83,000 compounds went through this panel and 20% of them were active in at least one assay; those are over-represented in the sample as a whole.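 Treatment: one concentration, 48 hours, 96-well format. Scoring: percent growth, with anything below 10 considered active.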 A number with no mark means an inactive call. Active and inactive are the calls of the source.

The molecules below were run on HL-60(TB) leukemia (assay: NCI-60 one-dose screen, 48 h (100 = growth as untreated, 0 = no growth, -100 = all killed)). Conditions: 10 µM unless noted.

Row | SMILES | growth
1 | Nc1cccc(-c2nc3sccn3c2-c2ccnc(NCCNS(=O)(=O)c3ccc(C(F)(F)F)cc3)n2)c1 | 89.1%
2 | COc1ccc(-c2nc3c(c(-c4ccccc4)nn3-c3ccccc3)c(-c3ccc(N4CCOCC4)cc3)c2C#N)cc1 | 101%
3 | CCN1C(=O)N(CC)C2C1NN=c1s/c(=C\c3cccnc3)c(=O)n12 (stereo not given) | -27.5% (active)
4 | CC(C)Cn1cnc2c3ccccc3nc(NCn3nc(-c4cc(Cl)cc(Cl)c4Cl)oc3=S)c21 | 43.8%
5 | O=C(c1cc2ccccc2o1)c1nn(-c2ccccc2)/c(=N/N=Cc2cn(-c3ccccc3)nc2-c2cc3ccccc3oc2=O)s1 | 98.2%
6 | CCC(O)c1ccccc1 (stereo not given) | 98.6% and 77.4%
7 | O=C(O)c1c2c(nc3ccccc13)Cc1ccccc1-2 | 92.8% and 112%
8 | CC1(C)C2CC1C1(/C=N\Nc3ccccc3)C(C2)C(C#N)(C#N)C1(C#N)C#N (stereo not given) | 89.9%
9 | C[C@H]1[C@H]2[C@H]3CC[C@@H]4[C@@]5(C)C/C(=C/c6cccnc6)C(=O)C(C)(C)[C@@H]5CC[C@@]4(C)[C@]3(C)CC[C@]23CO[C@]1(C)[C@@H](C(=O)/C=C\c1cccnc1)C3 | 14.5%
10 | CCOC(=O)c1ccc(Nc2sc(C(=O)c3ccc(Br)cc3)c(N)c2C#N)cc1 | -2.85% (active)
11 | CC(=O)Nc1ccc(C(=O)/C=C/c2ccc(N(C)C)cc2)cc1 | 104%
12 | CCOC(=O)Nc1ccc2c(c1)/C(=N\NC(N)=S)c1ccccc1-2 | 55.4% and 78.8%
13 | Cc1ccc(C=C2C(Cl)=C(Cl)C(Cl)=C2Cl)cc1 | 7.68% (active)
14 | CC(=O)Nc1ccc(S(=O)(=O)Cl)cc1 | 103%
15 | O=C(O)Cc1ccccn1 | 106%
16 | CN(C)CCNc1cc(-c2ccccc2)nc2ccccc12 | -17.7% (active)
17 | Cc1ccc2c(c1)C(=O)/C(=C\Nc1ccc(C(N)=O)cc1)C(O)O2 (stereo not given) | 130%
18 | O=C(N=Nc1c(O)[nH]c2ccc(F)cc12)c1cc2ccccc2[nH]1 | 79.3%
19 | COc1cc(C)cc2oc3oc(=O)c(-c4nc5ccccc5s4)cc3c(=O)c12 | 109%
20 | CCOc1ccc(/C=N\N2CCCCCC2)cc1OCC | 92.7%

Row | SMILES | growth
21 | Clc1ccc2c(c1)C(N1CCNCC1)=Nc1ccccc1O2 | 50.7%
22 | CC(=O)Nc1ncc(S(=O)(=O)c2ccc([N+](=O)[O-])cc2)s1 | 113%
23 | COc1ccc(C2NCCc3c2[nH]c2ccccc32)cc1CN1CCN(c2ccc(F)cc2)CC1 (stereo not given) | 24.7%
24 | O=C(N/N=C1\c2ccccc2-c2cccc(C(=O)O)c21)c1ccc(O)cc1 | 103%
25 | COc1ncc(F)c(OC)n1 | 95.3%
26 | CCCC(O)Cn1ncc(C(=O)OCC)c1NC(=O)NCc1ccccc1F (stereo not given) | 81.6%
27 | O=C(COc1cccc(/C=C2\COc3ccc(Cl)cc3C2=O)c1)c1ccc(Cl)cc1 | 52.7%
28 | O=S(=O)(NCCCNc1cc(-c2c(-c3cccc(O)c3)nc3sccn23)ccn1)c1cccc(Cl)c1 | 17.7%
29 | O=C(CSc1nc2sc3c(c2c(=O)n1Cc1ccccc1)CCCC3)N1CCN(c2ccccc2)CC1 | 90.3%
30 | COc1cc2c(cc1-c1c(C)noc1C)ncc1nc(C3CCOCC3)n([C@@H](C)COC(F)F)c12 | 24.7%
31 | Clc1ccc2c(NCCNc3nc(N4CCCCC4)nc4ccccc34)ccnc2c1 | -61.2% (active)
32 | O=C1/C(=C/c2ccc(Cl)c(Cl)c2)CN(C(=O)C(Cl)Cl)C/C1=C\c1ccc(Cl)c(Cl)c1 | -15.2% (active)
33 | CC(C)Cc1ccc(C(C)C(=O)NCc2c[nH]c3ccc(Cl)cc23)cc1 (stereo not given) | 87.6%
34 | CCOC(=O)CNC(=O)CCCCSc1ncnc2nc[nH]c12 | 91.1%
35 | O=C(NCCO)c1cccnc1 | 97.1%
36 | CCN(CC)CCn1c(=N)n(CC(O)c2ccc(Cl)c(Cl)c2)c2ccccc21 (stereo not given) | 71%
37 | Clc1ccc(Nc2nnc(COc3ccccc3)c3ccccc23)cc1 | -15.7% (active)
38 | COc1cc2ccccc2cc1C(=O)NC(=S)Nc1ccc(-c2nc3ccccc3[nH]2)cc1 | 106%
39 | C=C1C(=O)O[C@H]2[C@H]1CC/C(COC(=O)NCc1cc[nH]c1)=C\CC[C@@]1(C)O[C@@H]21 | -6.94% (active)
40 | N=C1C(c2nc(-c3ccc(Br)cc3)cs2)=C(O)CN1Cc1cccnc1 | 72.4%
